Data on 23 molecules can be found in PubChem BioAssay (NCATS).

Assay [1] can be described thus: Primary qHTS for inhibitors of nuclear receptor binding SET domain protein 2 (NSD2) in an RCH-ACV wild type WT cells (2C) (AID 1645877). Further: nearly all actives have a fitted effect of over 70% in size. Further: potency means the concentration at half of the fitted maximal effect. For orientation: Quantitative high-throughput screening tests each substance at several concentrations.
Assay [2] addresses Phospholipid hydroperoxide glutathione peroxidase GPX4 (Homo sapiens) (UniProt P36969). Briefly: Primary qHTS Assay for Inhibitors of Recombinant Selenoprotein Glutathione Peroxidase 4 (GPX4) (AID 1845192). Further: nearly all actives have a fitted effect of over 65% in size. On activity change, negative = inhibition: on the % scale 0 is the no-effect control and ±100 the full control effect. In a few lines:
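Steps: GPX4 plus compound, 30 min RT; add GR/GSH/NADPH master mix; start with cumene hydroperoxide; read 340/450 nm fluorescence at 0 and 15 min. Finals were 200 nM GPX4, 1 mM GSH, 0.5 mM CHP, 0.5 mM NADPH, 100 nM GR.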

The target in assay [3] is Luciferin 4-monooxygenase (Photinus pyralis) (UniProt P08659). Briefly: Primary firefly luciferase (FLuc) qHTS assay for identification of artifact compounds. (AID 1845220). Further: nearly all actives have a fitted effect of over 60% in size. Further: potency means the concentration at half of the fitted maximal effect.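 On activity change, negative = inhibition: plate controls were DMSO vehicle for no effect and no enzyme for full effect.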 In a few lines: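 D-luciferin and ATP (10 uM each, final) in Tris acetate buffer pH 7.6 were incubated with compounds for 15 min at room temperature. The reaction was started with 10 nM Photinus pyralis luciferase and luminescence read after 5 min. Percent inhibition was fitted to a 4-parameter Hill equation.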

The nature of assay [4]: Primary fluorescence-based thiol-reactive (MSTI) qHTS assay for identification of artifact compounds. (AID 1845221). Further: nearly all actives have a fitted effect of over 65% in size. Further: potency means the concentration at half of the fitted maximal effect.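 On activity change, negative = thiol reactive: thiol-reactive compounds lower the probe fluorescence signal.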 In a few lines: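 In PBS pH 7.4 with 2% DMSO, each compound met 4 uM MSTI for one hour at ambient temperature, shielded from light, before fluorescence detection.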
The subject of assay [5] is Nanoluciferase (engineered Oplophorus gracilirostris luciferase). As to the kind of experiment: Primary Nanoluciferase (NLuc) qHTS assay for identification of artifact compounds. (AID 1845222).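 Further: 0% = DMSO and -100% = no enzyme.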 In a few lines:
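Diluted conditioned medium from NLuc-expressing S16 cells treated with compounds for 15 min at room temperature, then Nano-Glo substrate added; luminescence read after 5 min. Percent inhibition versus no-enzyme and DMSO controls fitted to 4-parameter Hill equation.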

A short description of assay [6]: Primary redox qHTS assay for identification of artifact compounds. (AID 1845223).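 Further: 0% = DMSO and 100% = reference compound.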 Summed up:
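Redox-cycling detection via DTT (250 uM final) oxidation coupled to Amplex Red (25 uM)/HRP (250 mU/mL) in HBSS. 15 min preincubation plus 30 min after DTT, room temperature. Ex/Em 525/598 nm; 4-parameter Hill fit against DMSO and 10 uM DA3003.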

The target in assay [7] is Glutathione peroxidase 1 (Homo sapiens) (UniProt P07203). As to the kind of experiment: Primary qHTS Assay for Inhibitors of Recombinant Selenoprotein Glutathione Peroxidase 1 (GPX1) (AID 1845191). Further: nearly all actives have a fitted effect of over 65% in size. On activity, negative = inhibition: on the % scale 0 is the no-effect control and ±100 the full control effect. Summed up: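 GR-coupled readout: NADPH consumption tracked by fluorescence, ex 340/em 450 nm, at t=0 and after 15 min at RT. Final mix 10 nM GPX1, 1 mM GSH, 0.5 mM CHP, 0.5 mM NADPH, 100 nM GR, 0.01% BSA, following 30 min enzyme–compound preincubation.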

Assay [8] can be described thus: NCATS anti-infectives library activity on HEK293 viability as a counter-qHTS vs the C. elegans viability qHTS (AID 1745854). Further: on the % scale 0 is the no-effect control and ±100 the full control effect. Summed up: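 Cytotoxicity counter-screen to a worm viability qHTS: CellTiter-Glo luminescence read 10 min after reagent addition. Compounds (final up to 41.7 uM, a 1:5 dilution series) incubated 24 hr at 37C with 1,500 HEK293 cells per well; digitonin control.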

The target of assay [9] is Catechol O-methyltransferase (Homo sapiens) (UniProt P21964). As to the kind of experiment: Confirmatory Screen for Target Class Profiling of Small Molecule Inhibitors of Methyltransferases (AID 1745852; calls by dose curve; on activity change, negative = inhibition: on the % scale 0 is the no-effect control and ±100 the full control effect). To be noted: MTase-Glo luminescence, SAH detection, recombinant enzyme; measured here: COMT max response; stronger effect = lower value.
Assay [10] addresses Guanidinoacetate N-methyltransferase (Homo sapiens) (UniProt Q14353). Described as above. The conditions noted are these: activity change, negative = inhibition: at 57.3 µM (top of the series) unless noted.
Assay [11] deals with Nicotinamide N-methyltransferase (Homo sapiens) (UniProt P40261). Described as above. The conditions noted are these: MTase-Glo luminescence, SAH detection, recombinant enzyme; measured here: NNMT max response; stronger effect = lower value.
For assay [12], the target named is Phenylethanolamine N-methyltransferase (Homo sapiens) (UniProt P11086). The description is as above. To be noted: MTase-Glo luminescence, SAH detection, recombinant enzyme; measured here: PNMT max response; stronger effect = lower value.

Records with an inconclusive call do not appear. Active and inactive are the calls of the source. Unless noted, the call rests on the fitted dose curve; in most records, active means well fitted curve in the direction sought with a large enough effect; inconclusive means small, poorly fitted or top-dose-only effect, or another doubt; inactive means no such curve, though single readings can be large; an effect the other way counts as inactive or inconclusive. Where a SMILES comes first, the peptide text is derived from it. The star is where a group is joined. AFC = O=c1cc(C(F)(F)F)c2ccc(N*)cc2o1

Sequence of Phospholipid hydroperoxide glutathione peroxidase GPX4 (Homo sapiens) (P36969 whole entry, looked up): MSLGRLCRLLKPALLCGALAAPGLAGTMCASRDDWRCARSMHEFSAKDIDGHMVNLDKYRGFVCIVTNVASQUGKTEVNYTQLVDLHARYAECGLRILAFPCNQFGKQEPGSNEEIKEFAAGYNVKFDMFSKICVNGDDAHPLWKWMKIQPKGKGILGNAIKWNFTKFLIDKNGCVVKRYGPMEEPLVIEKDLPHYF
Sequence of Glutathione peroxidase 1 (Homo sapiens) (P07203 whole entry, looked up): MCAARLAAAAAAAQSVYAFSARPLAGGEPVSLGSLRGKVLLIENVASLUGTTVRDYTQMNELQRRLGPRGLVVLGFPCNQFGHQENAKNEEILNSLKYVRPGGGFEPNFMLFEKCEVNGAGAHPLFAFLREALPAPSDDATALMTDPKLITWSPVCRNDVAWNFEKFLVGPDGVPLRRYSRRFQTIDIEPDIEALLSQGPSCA
Sequence of Catechol O-methyltransferase (Homo sapiens) (P21964 whole entry, looked up): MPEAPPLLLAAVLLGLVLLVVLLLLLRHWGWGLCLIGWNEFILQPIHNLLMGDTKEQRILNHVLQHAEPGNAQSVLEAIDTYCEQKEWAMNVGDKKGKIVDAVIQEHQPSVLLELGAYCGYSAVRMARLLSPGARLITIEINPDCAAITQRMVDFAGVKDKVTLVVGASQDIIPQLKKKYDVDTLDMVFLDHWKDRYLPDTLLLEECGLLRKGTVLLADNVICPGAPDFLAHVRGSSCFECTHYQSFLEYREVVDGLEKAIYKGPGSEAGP
Sequence of Nicotinamide N-methyltransferase (Homo sapiens) (P40261 whole entry, looked up): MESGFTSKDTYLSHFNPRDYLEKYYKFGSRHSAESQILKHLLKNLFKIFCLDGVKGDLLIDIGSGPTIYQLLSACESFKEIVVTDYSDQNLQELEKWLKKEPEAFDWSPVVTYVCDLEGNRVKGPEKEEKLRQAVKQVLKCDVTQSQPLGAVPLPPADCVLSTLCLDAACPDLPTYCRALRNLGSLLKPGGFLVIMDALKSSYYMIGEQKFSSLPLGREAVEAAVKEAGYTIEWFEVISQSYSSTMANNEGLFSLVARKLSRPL
Sequence of Phenylethanolamine N-methyltransferase (Homo sapiens) (P11086 whole entry, looked up): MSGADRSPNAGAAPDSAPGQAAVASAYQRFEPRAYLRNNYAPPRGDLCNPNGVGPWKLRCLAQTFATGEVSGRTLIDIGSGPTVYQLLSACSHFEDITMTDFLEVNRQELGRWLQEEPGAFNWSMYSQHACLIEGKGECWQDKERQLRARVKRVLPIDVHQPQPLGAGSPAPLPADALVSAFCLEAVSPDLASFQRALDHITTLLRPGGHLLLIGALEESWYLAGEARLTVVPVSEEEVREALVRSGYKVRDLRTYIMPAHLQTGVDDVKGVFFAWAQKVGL

On to `CC1(C)CC[C@]2(C(=O)O)CC[C@]3(C)C(=CCC4[C@@]5(C)C[C@@H](O)[C@H](O)C(C)(C)C5CC[C@]43C)C2C1` (some centres not stated), for which the Potency entry in assay [1], in [2], in assay [3], in assay [4], in [5] and in [6] was “inactive” in each case.

As to `CC(Oc1ccc2[nH]nc(/C=C/c3cnn(CCO)c3)c2c1)c1c(Cl)cncc1Cl` (configuration not stated), the Potency in assay [1] is 0.103 µM (active). Besides, the Potency entry in [2], in [3] and in assay [5] was “inactive” each time.

As to `Cc1ccc(NC(=O)c2ccc(CN3CC[C@H](N(C)C)C3)c(C(F)(F)F)c2)cc1Nc1nccc(-c2cncnc2)n1`, the Potency in assay [1] is 7.23 µM (active). Further, the Potency entry in assay [2], in assay [3], in assay [4], in assay [5] and in [6] was “inactive” each time.

Regarding `OC[C@H]1O[C@@H](O[C@H]2[C@H](OCCc3ccccc3)O[C@H](CO)[C@@H](O)[C@@H]2O)[C@H](O)[C@@H](O)[C@@H]1O`, the Potency entry in assay [1], in assay [2], in assay [3], in [5] and in assay [6] was “inactive” throughout. The Potency in assay [4] was 10.3 µM (active).

On to `CC(C)=CCC/C(C)=C/CO[C@@H]1O[C@H](CO)[C@@H](O)[C@H](O)[C@H]1O`, for which the Potency entry in assay [1], in [2], in assay [3], in assay [4], in [5] and in [6] was “inactive” each time.

On to `CCOc1cc(CC(=O)NC(CC(C)C)c2ccccc2N2CCCCC2)ccc1C(=O)O` (configuration not stated), for which the Potency entry in assay [1], in assay [2], in assay [3], in assay [4], in assay [5] and in [6] was “inactive” throughout.

With `CC1CCN(C(=O)CC#N)CC1N(C)c1ncnc2[nH]ccc12` (configuration not stated), the Potency entry in assay [1], in assay [2], in assay [3], in [4], in [5] and in [6] was “inactive” in each case.

Consider `CC1=C(CCC(C)CC(=O)O)[C@@]2(C)CCCC(C)(C)C2CC1=O` (some centres not stated), for which the Potency result in assay [1], in assay [2], in assay [3], in assay [4], in [5] and in assay [6] was “inactive” throughout.

In the case of `CC(NC(=O)CCc1nc2ccccc2c(=O)[nH]1)c1ccccc1` (configuration not stated), the Potency entry in assay [1], in [2], in assay [3], in assay [4], in assay [5] and in [6] was “inactive” throughout.

Turning to `CCc1cnn2c(NCc3ccc[n+]([O-])c3)cc(N3CCCCC3CCO)nc12` (configuration not stated), the Potency in assay [1] was 0.0092 µM (active). Further, the Potency result in assay [2], in assay [3] and in [5] was “inactive” throughout.

Regarding `CC1(C)CC[C@]23CO[C@@]4(CCC5[C@@]6(C)CC[C@H](O[C@@H]7OC[C@H](O[C@@H]8O[C@H](CO)[C@@H](O)[C@H](O)[C@H]8O)[C@H](O)[C@H]7O[C@@H]7O[C@H](CO)[C@@H](O[C@@H]8O[C@H](CO)[C@@H](O)[C@H](O)[C@H]8O)[C@H](O)[C@H]7O)[C@@](C)(CO)C6CC[C@@]5(C)[C@]4(C)C[C@H]2OC2OCC(O)C(O)C2O)C3C1` (some centres not stated), in assay [1], the Potency is 1.09 µM (active). The values for the activity change, negative = inhibition in [2] and in assay [3] were -5.8% [at 9.73 µM] (inactive) and -1.22% [at 11.6 µM] (inactive), respectively. Moreover, the activity change, negative = thiol reactive in [4] was 227% [at 11.5 µM] (inactive). Besides, in [5], the activity, negative = inhibition is 0% [at 11.6 µM] (inactive). For the same molecule, the redox activity (% of DA3003) in [6] was 2.43% [at 11.5 µM] (inactive).

`CO[C@H]1O[C@@H]2O[C@]3(C)CC[C@H]4[C@H](C)CC[C@@H]([C@H]1C)[C@@]24OO3`: in [1], the Potency was 7.28 µM (active). The Potency entry in assay [2], in [3], in assay [4], in assay [5] and in assay [6] was “inactive” each time.

Consider `CC(=O)SCC(=O)c1ccc(NS(=O)(=O)c2ccc(OCCCN(C)C)cc2)nc1`, for which, in [1], the Potency is 1.15 µM (active). Moreover, the Potency entry in [2], in assay [3], in assay [5] and in [6] was “inactive” throughout.

For `OC[C@@]1(O)CO[C@@H](OC[C@H]2O[C@@H](Oc3c[nH]c4ccccc34)[C@H](O)[C@@H](O)[C@@H]2O)[C@@H]1O`, the Potency result in [1], in [2], in assay [3], in [5] and in assay [6] was “inactive” each time.

Take `CC(C)CN(C[C@@H](O)[C@H](Cc1ccccc1)NC(=O)O[C@@H]1CO[C@H]2OCC[C@H]21)S(=O)(=O)c1ccc(N)cc1`: the Potency entry in assay [1], in assay [2], in [3], in [4], in [5] and in assay [6] was “inactive” in each case.

`CC(=O)N[C@@H](Cc1c[nH]c2ccccc12)C(=O)N[C@@H](CCC(=O)O)C(=O)N[C@@H](Cc1cnc[nH]1)C(=O)N[C@@H](CC(=O)O)C(=O)Nc1ccc2c(C(F)(F)F)cc(=O)oc2c1` (Ac-WEHD-{AFC}): the Potency result in assay [1], in assay [3], in assay [4], in assay [5] and in assay [6] was “inactive” each time.

`CCOCCOC(=O)/C=C/c1ccc(OC)cc1`: the Potency entry in assay [7] and in assay [2] was “inactive” each time.

Turning to `CNC(=O)c1ccccc1Nc1nc(Nc2ccc3c(c2OC)CCC[C@@H](N2CCN(CCO)CC2)C3)ncc1Cl`, the Potency in assay [1] is 6.61 µM (active). The Potency entry in assay [3], in assay [4] and in assay [5] was “inactive” throughout.

Consider `CCNCc1nc2c(N)nc3ccccc3c2n1CC(C)(C)O`, for which the Potency result in [8], in [7], in assay [2], in [3], in [4] and in assay [5] was “inactive” throughout. In addition, the Potency result in [6] is “inactive”.

Take `COc1cc(OC)cc(C(=O)Nc2ccc(Cl)c(-c3nc4ccc(N(C)C)cc4[nH]3)c2)c1`: the activity was -4.1% in [9], -8.83% in [11] and -5.51% in [12]. Besides, the activity change, negative = inhibition in assay [10] was -3.69%. For the same molecule, the Potency entry in [7], in assay [2], in assay [5] and in assay [6] was “inactive” throughout. For the same molecule, the results for the Potency in assay [3] and in assay [4] were 8.49 µM (active) and 3.77 µM (active), respectively.

As to `Cc1cnc(Nc2ccc(F)cc2Cl)nc1-c1c[nH]c(C(=O)NC(CO)c2cccc(Cl)c2)c1` (configuration not stated), the Potency in [1] was 2.3 µM (active); in assay [4], 2.67 µM (active). In addition, the Potency entry in assay [3] and in assay [5] was “inactive” each time.

Turning to `COc1ccc(C2(O)CCC(N3CC[C@@H](NC(=O)CNC(=O)c4cccc(C(F)(F)F)c4)C3)CC2)cn1` (some centres not stated), the activity in [9] is -5.05%; in [11] it was 0.219%; in assay [12], 0.417%. For the same molecule, the activity change, negative = inhibition in assay [10] was -4.96%. For the same molecule, the Potency result in assay [7], in [2], in assay [3], in assay [4] and in assay [5] was “inactive” in each case.

In the case of `Cc1cc(N2CCN([C@@H]3CN[C@H](C(=O)N4CCSC4)C3)CC2)n(-c2ccccc2)n1`, the Potency entry in assay [8], in [7], in assay [2], in assay [3], in [4] and in assay [5] was “inactive” throughout. The Potency entry in [6] was “inactive”.
